# Measured values as given in publication PMC5540273 (PLoS ONE, 2017).
# Legend:
# Conditions in all cases: concentration: 1 μM, replicates: in singlicate; n = 1
# PIK4CB = tested on: T1, PIK4CB
# T1 construct: gene PI4KB
# PIKFYVE = tested on: PIKFYVE
# PIM1 = tested on: PIM1
# PIM2 = tested on: PIM2
# PIM3 = tested on: PIM3
# PIP5K1A = tested on: PIP5K1A
# PIP5K1C = tested on: PIP5K1C
# PIP5K2B = tested on: PIP5K2B
# PIP5K2C = tested on: T2, PIP5K2C
# T2 construct: gene PIP4K2C
# PKAC-alpha = tested on: T3, PKAC-alpha
# T3 construct: gene PRKACA
# PKAC-beta = tested on: T4, PKAC-beta
# T4 construct: gene PRKACB
# PKMYT1 = tested on: PKMYT1
# PKN1 = tested on: PKN1
# PKN2 = tested on: PKN2
# PLK1 = tested on: PLK1
# PLK2 = tested on: PLK2
# PLK3 = tested on: PLK3
# PLK4 = tested on: PLK4
# PRKCD = tested on: PRKCD
# PRKCE = tested on: PRKCE
# 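Note: KINOMEscan kinase panel screen.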
smiles,measurement,setting,value
c1ccc(-c2ccnc3[nH]ccc23)cc1 [SB-693578],%Inh,PIK4CB,4%
same,%Inh,PIKFYVE,11%
same,%Inh,PIM1,0%
same,%Inh,PIM2,0%
same,%Inh,PIM3,0%
same,%Inh,PIP5K1A,40%
same,%Inh,PIP5K1C,28%
same,%Inh,PIP5K2B,4%
same,%Inh,PIP5K2C,18%
same,%Inh,PKAC-alpha,0%
same,%Inh,PKAC-beta,8%
same,%Inh,PKMYT1,6%
same,%Inh,PKN1,0%
same,%Inh,PKN2,0%
same,%Inh,PLK1,0%
same,%Inh,PLK2,0%
same,%Inh,PLK3,0%
same,%Inh,PLK4,5%
same,%Inh,PRKCD,0%
same,%Inh,PRKCE,7%
COc1ccc(CSc2nnc(-c3ccc4ncsc4c3)o2)cc1C(F)(F)F,%Inh,PIK4CB,0%
same,%Inh,PIKFYVE,0%
same,%Inh,PIM1,1%
same,%Inh,PIM2,0%
same,%Inh,PIM3,10%
same,%Inh,PIP5K1A,0%
same,%Inh,PIP5K1C,11%
same,%Inh,PIP5K2B,17%
same,%Inh,PIP5K2C,11%
same,%Inh,PKAC-alpha,0%
same,%Inh,PKAC-beta,1%
same,%Inh,PKMYT1,22%
same,%Inh,PKN1,0%
same,%Inh,PKN2,0%
same,%Inh,PLK1,0%
same,%Inh,PLK2,4%
same,%Inh,PLK3,0%
same,%Inh,PLK4,2%
same,%Inh,PRKCD,13%
same,%Inh,PRKCE,0%
Cn1cncc1C(=O)NC1CCN(c2ccnc(Nc3ccc(F)cc3)n2)C1 (centres unmarked) [GSK1379717],%Inh,PIK4CB,26%
same,%Inh,PIKFYVE,0%
same,%Inh,PIM1,15%
same,%Inh,PIM2,0%
same,%Inh,PIM3,0%
same,%Inh,PIP5K1A,0%
same,%Inh,PIP5K1C,32%
same,%Inh,PIP5K2B,0%
same,%Inh,PIP5K2C,20%
same,%Inh,PKAC-alpha,0%
same,%Inh,PKAC-beta,0%
same,%Inh,PKMYT1,0%
same,%Inh,PKN1,52%
same,%Inh,PKN2,0%
same,%Inh,PLK1,12%
same,%Inh,PLK2,0%
same,%Inh,PLK3,11%
same,%Inh,PLK4,0%
same,%Inh,PRKCD,0%
same,%Inh,PRKCE,0%
COC(=O)C(Cc1ccccc1)NC(=O)NC1CCN(c2ccnc(Nc3ccc(F)cc3)n2)C1 (centres unmarked) [GSK1379714],%Inh,PIK4CB,7%
same,%Inh,PIKFYVE,22%
same,%Inh,PIM1,0%
same,%Inh,PIM2,0%
same,%Inh,PIM3,0%
same,%Inh,PIP5K1A,45%
same,%Inh,PIP5K1C,35%
same,%Inh,PIP5K2B,30%
same,%Inh,PIP5K2C,36%
same,%Inh,PKAC-alpha,0%
same,%Inh,PKAC-beta,0%
same,%Inh,PKMYT1,0%
same,%Inh,PKN1,41%
same,%Inh,PKN2,0%
same,%Inh,PLK1,6%
same,%Inh,PLK2,0%
same,%Inh,PLK3,0%
same,%Inh,PLK4,12%
same,%Inh,PRKCD,1%
same,%Inh,PRKCE,20%
CC(=O)c1c(C)c2cnc(Nc3ccc(N4CCNCC4)cn3)nc2n(C2CCCC2)c1=O,%Inh,PIK4CB,0%
same,%Inh,PIKFYVE,39%
same,%Inh,PIM1,0%
same,%Inh,PIM2,0%
same,%Inh,PIM3,0%
same,%Inh,PIP5K1A,0%
same,%Inh,PIP5K1C,0%
same,%Inh,PIP5K2B,0%
same,%Inh,PIP5K2C,14%
same,%Inh,PKAC-alpha,0%
same,%Inh,PKAC-beta,6%
same,%Inh,PKMYT1,23%
same,%Inh,PKN1,0%
same,%Inh,PKN2,15%
same,%Inh,PLK1,0%
same,%Inh,PLK2,0%
same,%Inh,PLK3,0%
same,%Inh,PLK4,6%
same,%Inh,PRKCD,18%
same,%Inh,PRKCE,55%
COc1ccc(CSc2nnc(-c3ccc4c(c3)CCO4)o2)cc1,%Inh,PIK4CB,0%
same,%Inh,PIKFYVE,0%
same,%Inh,PIM1,0%
same,%Inh,PIM2,0%
same,%Inh,PIM3,0%
same,%Inh,PIP5K1A,11%
same,%Inh,PIP5K1C,23%
same,%Inh,PIP5K2B,9%
same,%Inh,PIP5K2C,14%
same,%Inh,PKAC-alpha,0%
same,%Inh,PKAC-beta,0%
same,%Inh,PKMYT1,19%
same,%Inh,PKN1,0%
same,%Inh,PKN2,0%
same,%Inh,PLK1,0%
same,%Inh,PLK2,0%
same,%Inh,PLK3,0%
same,%Inh,PLK4,0%
same,%Inh,PRKCD,14%
same,%Inh,PRKCE,0%
Cc1ccc(NC(=O)c2ccc(Cl)cc2)cc1-c1ccc(C(=O)Nc2ccncc2)cc1 [GSK1398467],%Inh,PIK4CB,0%
same,%Inh,PIKFYVE,0%
same,%Inh,PIM1,0%
same,%Inh,PIM2,0%
same,%Inh,PIM3,0%
same,%Inh,PIP5K1A,0%
same,%Inh,PIP5K1C,45%
same,%Inh,PIP5K2B,0%
same,%Inh,PIP5K2C,33%
same,%Inh,PKAC-alpha,0%
same,%Inh,PKAC-beta,0%
same,%Inh,PKMYT1,2%
same,%Inh,PKN1,2%
same,%Inh,PKN2,0%
same,%Inh,PLK1,0%
same,%Inh,PLK2,0%
same,%Inh,PLK3,0%
same,%Inh,PLK4,0%
same,%Inh,PRKCD,3%
same,%Inh,PRKCE,15%
